# JMJD2A Tudor: JMJD2A Tudor domain (human) inhibition; O75164; AlphaScreen JMJD2A-Tudor / H3K4me3 peptide binding; Potency, µM (doses to about 114 µM), most hits filed as inhibitors; hit rate 4.4% among 390,000; AID 504339; further: nearly all actives have a fitted effect of over 50% in size
# PI5P4Ka inh: inhibitors of human PI5P4K alpha. P48426. PI5P4Kalpha enzyme, ADP-Glo luminescence, 60 min; stronger effect = lower value. max response, %. hit rate 1.2% among 330,000. AID 652105; active means max response of -50% or lower; inconclusive means between -30% and -50%; inactive means -30% or higher; further: value at the top dose of about 77 µM
# Target sequence (P48426 whole entry, looked up): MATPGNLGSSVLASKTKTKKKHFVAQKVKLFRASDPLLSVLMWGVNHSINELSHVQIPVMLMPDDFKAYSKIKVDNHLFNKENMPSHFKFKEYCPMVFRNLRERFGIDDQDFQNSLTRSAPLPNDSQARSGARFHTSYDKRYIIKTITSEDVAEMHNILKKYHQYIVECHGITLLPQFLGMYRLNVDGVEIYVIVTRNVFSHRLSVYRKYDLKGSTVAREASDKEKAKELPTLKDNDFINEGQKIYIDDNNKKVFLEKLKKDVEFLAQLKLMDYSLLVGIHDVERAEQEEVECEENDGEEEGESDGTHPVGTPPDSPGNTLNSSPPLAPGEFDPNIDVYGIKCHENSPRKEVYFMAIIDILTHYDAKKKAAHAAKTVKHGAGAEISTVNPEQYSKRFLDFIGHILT
#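 Quantitative HTS of the MLSMR library against PI5P4Kalpha with substrate. ATP added last at 5 microM final; room temperature, 60 minutes. Remaining ATP depleted, ADP converted and read as luminescence.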
# KAT2A inh: inhibitors of human GCN5L2 histone acetyltransferase; GCN5L2 HAT assay, ThioGlo1 CoA-SH fluorescence; Potency, µM (series often up to 58.9 µM), most hits filed as inhibitors; hit rate 0.21% among 390,000
#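 Preincubate 20nM GCN5L2 with compound 15 min, RT → add 50uM ThioGlo1 + 75uM H3(1-25) + 70uM acetyl-CoA → read fluorescence 0 and 20 min. Primary qHTS; fluorescent artifacts likely.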
# HP1b chromo inh: inhibitors of HP1-beta chromodomain binding to methylated histone tails. AlphaScreen HP1-beta / biotin-H3K9me3 peptide binding. Potency, µM (doses to about 114 µM), actives largely listed as inhibitors. hit rate 0.56% among 390,000; further: nearly all actives have a fitted effect of over 70% in size
# Target sequence (P83916 whole entry, looked up): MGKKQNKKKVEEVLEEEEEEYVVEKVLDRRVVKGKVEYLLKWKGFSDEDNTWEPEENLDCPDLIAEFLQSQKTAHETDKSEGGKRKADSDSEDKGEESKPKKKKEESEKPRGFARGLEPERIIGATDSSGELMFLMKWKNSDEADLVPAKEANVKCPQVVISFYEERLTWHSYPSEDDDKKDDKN
#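 AlphaScreen: HP1-beta (50 nM) preformed 30 min with biotin-H3(1-18)K9me3 peptide (50 nM) in PBS pH 7.4, 0.01% Tween-20. Compound added for 30 min at RT, then streptavidin donor/nickel chelate acceptor beads (10 ug/mL) for 30 min.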
# PLK1 PBD inh: PLK1 (human) polo-box domain binding inhibition; AID 720504; P53350; hit rate 2.8% among 360,000; Potency, µM, actives largely listed as inhibitors; Plk1 PBD binding of FITC phosphopeptide, fluorescence polarization; further: series mostly up to about 57 µM; nearly all actives have a fitted effect of over 65% in size
# BAZ2B block: blocks human BAZ2B | hit rate 4.4% among 360,000 | AID 504333 | AlphaScreen BAZ2B-H3K14Ac peptide displacement | Q9UIF8 | Potency, µM (doses to about 114 µM), usual class: inhibitors; further: nearly all actives have a fitted effect of over 60% in size
#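 BAZ2B (50 nM) with biotin-H3(5-23)K14Ac peptide (50 nM) in PBS pH 7.4, 0.01% Tween-20, preformed 30 min, then compound 30 min at room temperature; top concentration 110uM. AlphaScreen streptavidin donor/nickel chelate acceptor beads (10 ug/mL final), 20 min dark, signal read.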
# A number is an active result; 0 = inactive; ? = inconclusive; - = no result shown; [ ] = another dose, or the depositor's remark. The list is not random: actives were taken first. Their share in the collection is about 7%. Unless noted, the call rests on the fitted dose curve; in most records, active means well fitted curve in the direction sought with a large enough effect; inconclusive means small, poorly fitted or top-dose-only effect, or another doubt; inactive means no such curve, though single readings can be large; an effect the other way counts as inactive or inconclusive.
SMILES,JMJD2A Tudor,PI5P4Ka inh,KAT2A inh,HP1b chromo inh,PLK1 PBD inh,BAZ2B block
Cn1c(SCC(=O)c2ccccc2)nnc1-c1ccccn1,0,0,0,0,0,79.4µM
COc1ccc(Nc2cnn(-c3nc4ccccc4s3)c(=O)c2Cl)cc1,0,0,0,0,12µM,0
O=C(CSc1nnc2ccccn12)Nc1ccc(S(=O)(=O)N2CCOCC2)cc1,0,0,0,0,0,0
CN1/C(=C/c2cccc[n+]2C)Sc2ccccc21,?,0,0,0,0,?
O=C(CNC(=O)C1CCCCCC1)OC(C(=O)Nc1cc(C(F)(F)F)ccc1Cl)c1ccccc1 (centres undefined),0,-,-,-,-,-
COc1ccc(NC(=O)CNS(=O)(=O)c2cccc3nonc23)c(OC)c1,0,0,0,0,30µM,0
Cc1ccc(CNC(=O)c2ccc(CSCc3ccc(C)cc3)o2)cc1,32µM,-,0,0,-,0
O=C(Oc1cccc2cccnc12)c1cccc(N2C(=O)C3C4CCC(C4)C3C2=O)c1 (centres undefined),71µM,0,0,0,0,10µM
Cc1cc(F)ccc1NC(=O)c1cc(S(=O)(=O)N2CCOCC2)cn1C,0,0,0,0,0,0
COc1ccc2c(C=O)cn(C)c2c1,0,0,0,0,0,0
S=c1[nH]ncn1/N=C/c1ccccc1,6.3µM,0,0,0,0,0
CCN1CCN(C(=O)/C=C/c2ccc(C)o2)CC1,0,0,0,0,0,0
N#CCC(=O)N/N=C\c1ccccc1OC/C=C/c1ccccc1,?,0,0,0,0,50µM
COc1ccc2[nH]c3c(c2c1)CCN1C(=O)C(CC(=O)NCc2ccc(OC)c(OC)c2)C[C@H](C(=O)N2CCCCC2)[C@@]31CCc1ccccc1 (some centres undefined),?,?,0,0,21.2µM,-
CCC1(CC)C(=O)NC(=O)NC1=S,50µM,0,-,0,0,-
CCOc1c(Br)cc(/C=C2\N=C(C)OC2=O)cc1Br,0,0,0,0,0,0
CCOc1ccc(-n2ccc(=O)c(C(=O)O)n2)cc1,0,0,0,0,0,0
CC(=O)Nc1ccc(C(=O)Nc2nc(-c3cccnc3)cs2)cc1,0,0,0,0,13µM,0
CCn1c(=O)c(=O)[nH]c2cc(C(=O)NCC3CCCCC3)ccc21,0,0,0,0,0,0
Cc1oc2ccccc2c1CC(=O)NCCCN(C)C,0,0,0,0,0,?
COc1ccc(S(=O)(=O)N2CCCCCC2)cc1NS(=O)(=O)c1cc(C(=O)O)cc(C)c1C,0,0,0,0,0,0
Cc1ccc(NC(=O)CN(C)C(=O)c2ccc(Sc3nncn3C)c([N+](=O)[O-])c2)cc1,0,0,0,0,0,0
O=C(COc1ccc(F)cc1)N(Cc1cccc(Br)c1)C1CCS(=O)(=O)C1 (centres undefined),?,0,0,0,23.8µM,0
CCCCC(=O)OCC(=O)Nc1cccc(S(=O)(=O)NC2=NCCCCC2)c1,?,0,0,0,24µM,0
CCC1(c2ccc(F)cc2)NC(=O)N(CC(=O)Nc2ccccc2C)C1=O (centres undefined),71µM,0,0,0,?,0
SMILES,JMJD2A Tudor,PI5P4Ka inh,KAT2A inh,HP1b chromo inh,PLK1 PBD inh,BAZ2B block
COc1ccc2nc(NC(=O)Nc3cccc4ccccc34)sc2c1,0,0,0,0,0,0
CSc1ccc(CNC(=O)CCn2ccc3cc(S(=O)(=O)N4CCCC4)ccc32)cc1,?,0,0,0,27µM,?
CCOC(=O)c1cc(-c2nnc(SCC(=O)Nc3ccc(F)cc3)o2)c(C)nc1C,0,0,0,?,21.2µM,0
COc1cc(C2C(C#N)=C(N)Oc3c2c(-c2ccccc2)nn3-c2ccccc2)cc(OC)c1OC (centres undefined),?,0,0,0,0,44.7µM
Cc1cc(C)c(C2=Nn3c(C)nnc3SC2C)cc1C (centres undefined),0,0,0,0,0,0
CCN(Cc1ccccc1)S(=O)(=O)c1ccc(C(=O)N(CCCN(C)C)c2nc3c(F)cccc3s2)cc1,?,0,0,0,0,?
CC(C)(C)c1ccc2c(c1)OC(C(=O)N/N=C\c1ccc(-c3cccc(C(=O)O)c3)o1)CO2 (centres undefined),0,0,0,0,19µM,50µM
c1ccc(-c2cnnc(-c3ccccn3)n2)cc1,11.2µM,0,-,0,0,-
CCOc1nc(NCc2ccco2)nc(Nc2ccc(OC)cc2)n1,0,0,0,0,0,50.1µM
COC(=O)C1=C(C)N(CCC2=CCCCC2)C(=O)C1,50.1µM,0,0,0,?,0
C=CCOc1ccc(/C=C2\SC(=S)N(NS(=O)(=O)c3ccc(C)cc3)C2=O)cc1,50µM,-55,?,?,27µM,40µM
O=C1SC(SCc2ccccc2)=N/C1=C\c1ccc(C(=O)O)cc1,?,0,0,0,19µM,?
COc1ccc(CNC(=O)C[C@H]2C[C@H](C(=O)N3CCCCC3)[C@@]3(C)c4[nH]c5cc(-c6ccco6)ccc5c4CCN3C2=O)cc1OC,56.2µM,0,0,?,0,-
O=C(NNc1nc2c(F)cccc2s1)c1ccc(F)cc1,0,0,0,0,0,0
CCOc1ccc(-n2c(-c3ccc(OC)cc3)cc3c2CC(C)(C)CC3=O)cc1,15.8µM,-,0,0,-,12.6µM
O=S(=O)(NN1CCOCC1)c1cc(Cl)cc(Cl)c1O,0,0,0,0,15µM,0
CC(=O)c1cc2c(cc1NC(=O)C1CN(C(C)=O)c3ccccc3O1)OCO2 (centres undefined),0,0,0,0,0,-
CCOC(=O)c1ccc(Cl)c(S(=O)(=O)N2CCCC2)c1,0[11.4 µM],0,0,0,21µM,0
C=CCn1c(SCC(=O)O)nnc1-c1cccc(Cl)c1,0,0,0,0,0,0
Cc1c(Cl)cccc1S(=O)(=O)N1CCC(C(=O)NNC(=O)C2CC2)CC1,0,0,0,0,24µM,0
CC1(C)Cc2c(cnn2-c2ccc(F)cc2)C(NC(=O)CCN2CCCC2=O)C1 (centres undefined),?,?,0,0,3.36µM,0
O=C1CCCC2=C1C1(CCCC1)N=C(Nc1nc3ccccc3n1Cc1ccccc1)N2,0,-,-,-,-,-
COc1ccc(-c2n[nH]c(=S)n2-c2ccc(C)cc2C)cc1,?,0,0,0,0,0
COCCN=c1scc(-c2cccs2)n1/N=C(\C)c1ccco1,50µM,0,0,?,0,10µM
O=C(Cn1c(-c2ccccc2)noc1=O)Nc1ccc(S(=O)(=O)N2CCOCC2)cc1,0,0,0,0,0,0
CCOC(=O)c1ccc(N2NC(=O)/C(=C/c3ccc(OC(=O)c4ccco4)c(OC)c3)C2=O)cc1,-,-,0,-,-,?
S=c1[nH]ncn1/N=C/c1ccc(Br)cc1,7.9µM,0,0,0,0,0
